Source: PubChem
HP1b binding inh – inhibitors of HP1-beta chromodomain binding to methylated histone tails; P83916; AlphaScreen HP1-beta / biotin-H3K9me3 peptide binding; Potency, µM (doses to about 114 µM), for inactives: at the top dose activity change, negative = inhibition, most hits filed as inhibitors; 390,000 compounds, 0.56% hits; AID 540317; also: nearly all actives have a fitted effect of over 70% in size
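AlphaScreen: HP1-beta (50 nM) preformed 30 min with biotin-H3(1-18)K9me3 peptide (50 nM) in PBS pH 7.4, 0.01% Tween-20. Compound added for 30 min at RT, then streptavidin donor/nickel chelate acceptor beads (10 ug/mL) for 30 min.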
JMJD2A Tudor – blocks the human JMJD2A Tudor domain | AlphaScreen JMJD2A-Tudor / H3K4me3 peptide binding | Potency, µM (top dose mostly 114 µM), for the others: at the top dose activity change, negative = inhibition, actives largely listed as inhibitors | 390,000 compounds, 4.4% hits; also: % is scaled to controls: 0 for no effect and ±100 for the full control effect; nearly all actives have a fitted effect of over 50% in size
G9a block – G9a (human) methyltransferase inhibition | Q96KQ7 | G9a H3K9 monomethylation, AlphaScreen, 2 h | Potency, µM (top dose mostly 102 µM), without a hit: at the top dose activity, negative = inhibition, hits mostly inhibitors | 350,000 compounds, 8.8% hits | AID 504332; also: % is scaled to controls: 0 for no effect and ±100 for the full control effect; nearly all actives have a fitted effect of over 75% in size
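Enzyme 20 nM + cpd, 15 min RT; add b-H3K9 pep 500 nM / SAM 20 uM; 2 h RT; anti-H3K9me1 Ab 0.5 ug/mL + SA donor / anti-rabbit acceptor beads 20 ug/mL each, 10 min; AlphaScreen read.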
Sfp inh – Sfp phosphopantetheinyl transferase inhibition. Q9F4F7. 310,000 compounds, 3.5% hits. Biochemical Sfp PPTase activity, qHTS. Potency, µM, inactives show largest response in the series, negative = inhibition, usual class: inhibitors;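 also: the enzyme is Sfp with the accession as filed and its product quenches rhodamine fluorescence; 0% = enzyme reaction without inhibitor and -100% = no enzyme wells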
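Reaction rates are the 30-min fluorescence difference (ex 525, em 598 nm) in wells containing 15 nM Sfp, 5 uM rhodamine-CoA and 12.5 uM BHQ-2-YbbR at pH 7.6 with 10 mM MgCl2.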
BAZ2B block – blocks human BAZ2B; AID 504333; Q9UIF8; Potency, µM (titrated, usually from 114 µM), for inactives: at the top dose activity change, negative = inhibition, actives largely listed as inhibitors; 360,000 compounds, 4.4% hits; AlphaScreen BAZ2B-H3K14Ac peptide displacement; also: % is scaled to controls: 0 for no effect and ±100 for the full control effect; nearly all actives have a fitted effect of over 60% in size
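Protein-peptide AlphaScreen: BAZ2B 50 nM, b-H3K14Ac 50 nM, 1x PBS pH 7.4 + 0.01% Tween-20. Preincubation 30 min RT; cpd 30 min RT (top 110 uM); beads 20 min RT, light-protected.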
L3MBTL1 inh – L3MBTL1 (human) inhibition. Q9Y468. AlphaScreen L3MBTL1–H3K9me1 peptide binding. Potency, µM (top dose mostly 57.1 µM), inactives show at the top dose activity, negative = inhibition, actives largely listed as inhibitors. 230,000 compounds, 0.66% hits. AID 485360; also: % is scaled to controls: 0 for no effect and ±100 for the full control effect; nearly all actives have a fitted effect of over 60% in size
Target sequence (Q9Y468 whole entry, looked up): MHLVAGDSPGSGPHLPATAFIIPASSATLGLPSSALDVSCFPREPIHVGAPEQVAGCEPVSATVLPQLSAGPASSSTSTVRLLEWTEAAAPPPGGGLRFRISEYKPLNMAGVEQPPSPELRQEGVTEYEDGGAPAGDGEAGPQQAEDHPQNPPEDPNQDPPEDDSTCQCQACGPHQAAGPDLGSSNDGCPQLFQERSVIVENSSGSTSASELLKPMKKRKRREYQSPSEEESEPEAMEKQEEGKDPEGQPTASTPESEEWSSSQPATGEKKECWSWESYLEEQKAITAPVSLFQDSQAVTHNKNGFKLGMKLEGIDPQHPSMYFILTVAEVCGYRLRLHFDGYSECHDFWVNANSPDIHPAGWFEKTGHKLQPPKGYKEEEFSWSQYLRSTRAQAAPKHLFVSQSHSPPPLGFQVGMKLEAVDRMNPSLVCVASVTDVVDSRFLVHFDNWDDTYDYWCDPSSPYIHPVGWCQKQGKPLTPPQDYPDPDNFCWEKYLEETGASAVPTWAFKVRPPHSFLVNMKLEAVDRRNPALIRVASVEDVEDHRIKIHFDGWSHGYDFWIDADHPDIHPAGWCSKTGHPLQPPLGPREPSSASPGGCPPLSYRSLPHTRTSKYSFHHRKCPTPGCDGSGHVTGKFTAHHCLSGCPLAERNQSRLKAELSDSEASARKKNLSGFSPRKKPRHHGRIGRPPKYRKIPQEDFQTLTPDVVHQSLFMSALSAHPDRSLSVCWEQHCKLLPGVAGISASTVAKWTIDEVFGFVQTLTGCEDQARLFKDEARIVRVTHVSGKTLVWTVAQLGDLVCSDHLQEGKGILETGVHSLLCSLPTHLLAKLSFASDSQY
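AlphaScreen proximity signal between nickel-chelate acceptor and streptavidin donor beads (final 10 ug/mL) reports binding of 50 nM L3MBTL1 to 75 nM biotin-H3 K9me1 peptide; complex incubated with compounds 30 min at room temperature; cefsulodin titration as control.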
* hit, by the source's call; ? = inconclusive; . = not tested or not shown; ! = not confirmed by another sample; [ ] = remark or other dose. A selection: hits, their analogues and other compounds. The true share with any hit is near 12%. Calls follow the shape of the dose curve; as a rule, active = well fitted curve in the direction sought with a large enough effect; inconclusive = small, poorly fitted or top-dose-only effect, or another doubt; inactive = no such curve, though single readings can be large; an effect the other way counts as inactive or inconclusive. Potency is read from the fitted curve at half-maximal effect.

SMILES	HP1b binding inh	JMJD2A Tudor	G9a block	Sfp inh	BAZ2B block	L3MBTL1 inh
Clc1ccc(-n2cccc2CN2CCc3c([nH]c4ccccc34)C2c2ccccn2)nc1 (stereo not given)	-10.1%	35.5µM*	17.8µM*	-13.1%	25.1µM*	?
Cc1cc(C)n(/N=C/c2ccccc2O)c(=O)c1	6.8%	?	15.8µM*	5.2%	50.1µM*	0.3%
O=C(NC(=S)NNC(=O)c1ccccc1F)c1cccnc1	-14.9%	15.8µM*	8.91µM*	?	5.0%	-9.6%
CCN(CC)CCOC(=O)c1ccc(N/C=C(/C#N)c2nc(-c3ccc(OC)c(OC)c3)cs2)cc1	14.1µM*	35.5µM*	1.58µM*	?	-32.7%	.
CC(CCC(=O)O)C1CCC2C3CC[C@H]4CC(O)CC[C@@]4(C)C3CC(O)[C@]12C (stereo not given in full)	.	.	-38.3%[2.33 µM]	15.6%	.	.
Cc1nc2sc(C(c3cccs3)N3CCN(C(=O)c4ccco4)CC3)c(O)n2n1 (stereo not given)	50.2%	-13.2%	39.8µM*	12.3%	-28.0%	-9.8%
CCOc1ccc(-n2c(=S)sc3c(=O)n(-c4ccccc4)c(SC)nc32)cc1	-6.8%	-26.8%	19.2%	-3.2%	-12.0%	.
CCCCCCCCCCCCCCCC[n+]1ccc(C(N)=O)cc1	?	?	-13.4%[59 µM]	?	-28.0%	14.5%
COc1ccc(CNC(=O)c2ccc(Cn3c(=O)c4cccn4c4cccnc43)cc2)cc1OC	10.3%	-12.1%	-2.4%[59 µM]	.	-12.0%	.
CC[C@@]1(O)CC2CN(CCc3c([nH]c4ccccc34)[C@](C(=O)OC)(c3cc4c(cc3OC)N(C)C3[C@@](O)(C(=O)OC)C(OC(C)=O)[C@]5(CC)C=CCN6CC[C@@]43C65)C2)C1 (stereo not given in full)	.	.	?	10.4%	.	.
CCn1c(SCC(=O)OC)nc2sc3c(c2c1=O)CCC3	?	50.1µM*	.	5.9%	50.1µM*	?
CC(=C/c1ccco1)/C=N/NC(=O)Cc1cccn1C	-3.5%	-14.9%[57.1 µM]	?	-28.5%	44.7µM*	-18.2%
COc1ccccc1-c1n[nH]c(=S)o1	6.6%	-5.3%[11.4 µM]	?	-18.7%	5.5%	-2.3%
CC(C)(C)c1cc(NC(=O)CSc2nnc(NCc3ccccc3)s2)n(-c2ccccc2)n1	39.3%	-19.2%	-8.6%	22.3%	15.5%	7.7%
CCN(C(=S)Nc1cc(S(=O)(=O)N2CCOCC2)ccc1Cl)c1cccc2ccccc12	-23.7%	-25.3%	1.78µM*	3.98µM*	?	-0.4%
Nc1nnc(SCC(=O)c2ccco2)s1	21.4%	-6.8%	9.2%[0.501 µM]	?	2.1%	3.5%
CCc1ccc(C(=O)c2cn(CC(=O)Nc3ccc4c(c3)OCCO4)c3ccc(CC)cc3c2=O)cc1	42.8%	2.0%	-0.6%[59 µM]	.	79.4µM*	.
COc1ccc(N2C(=O)/C(=C/c3cccs3)NC2=S)cc1	?	79.4µM*	1.78µM*	10µM*	?	-0.9%
Cc1cccc(CCNC(=O)C2CCN(S(=O)(=O)N3CCOCC3)CC2)c1	-0.6%	-25.7%	15.5%	13.3%	1.3%	.
CC1=NN(C(N)=S)C(=O)C1N=Nc1c(Cl)cc([N+](=O)[O-])cc1Cl (stereo not given)	?	28.2µM*	25.1µM*	-0.8%	39.8µM*	-9.9%
CC(C)c1ccc(C2NC(=O)NC3=C2CCc2ccccc23)cc1 (stereo not given)	20.8%	-16.0%	31.6µM*	-18.1%	-6.8%	.
Cc1ccccc1Cn1c(=O)n(Cc2ccco2)c(=O)c2oc3ccccc3c21	19.5%	-4.0%	-26.2%[59 µM]	.	-36.2%	.
CCOC(=O)c1c(-c2ccc(C)cc2)csc1NC(=O)c1cc(=O)c2cc(C)cc(C)c2o1	?	-9.7%	7.08µM*	.	12.4%	.
Cc1cccc(N2CCN(C(=O)c3ccc(N4CCCC4=O)cc3)CC2C)c1 (stereo not given)	46.5%	-26.4%	37.8%[0.501 µM]	10.2%	-30.0%	-4.9%
COc1ccccc1CN1CC(C(=O)N(C)Cc2ccc(C)o2)CCC1=O (stereo not given)	22.5%	-8.3%	35.5µM*	44.7µM*	-18.8%	.
SMILES	HP1b binding inh	JMJD2A Tudor	G9a block	Sfp inh	BAZ2B block	L3MBTL1 inh
COc1ccc(NC(=S)NC(=O)/C=C/c2cccs2)cc1	19.3%	-19.6%	?	14.0%	-12.2%	-0.8%
COc1cc(C(=O)NC(c2ccccc2Cl)c2cc(Cl)c3cccnc3c2O)cc(OC)c1OC (stereo not given)	55.7%	-7.1%	39.9%[59 µM]	.	9.9%	.
COc1cccc(C(c2sc3nc(-c4ccco4)nn3c2O)N2CCC(O)CC2)c1 (stereo not given)	89.3%	-11.0%	?	.	4.6%	.
Cc1ccc(NC(=O)c2nc(S(=O)(=O)Cc3ccccc3C)ncc2Cl)cc1C	-24.2%[57 µM]	12.6µM*	44.7µM*	-15.7%	-33.8%	.
Cc1ccc(Cn2c(CN3CCN(C(=O)c4ccco4)CC3)nc3c2c(=O)n(C)c(=O)n3C)cc1	27.3%	-6.7%	50.1µM*	-0.2%	-9.5%	-7.1%
O=C(O)c1cccc(N2C(=S)N=C(Nc3ccccc3)C23CCCCC3)c1	36.6%	4.3%	-42.2%	11.5%	-7.8%	9.8%
C=CCOc1ccc(Br)cc1/C=C1/SC(=Nc2ccc(C(=O)O)cc2)NC1=O	18.6%	?	20µM*	-19.9%	44.7µM*	.
NC(=O)COC(=O)c1ccc(Cl)c(S(=O)(=O)N(Cc2ccccc2)c2ccc(Cl)cc2)c1	-9.5%	?	?	18.4%	-0.7%	-7.9%
CCOc1ccc(CN2CCc3nc(N4CCN(c5ncccn5)CC4)ncc3C2)cc1OC	2.6%	?	5.8%[12.7 µM]	.	-34.2%	.
Cc1ccc2cc(C(c3nnnn3C(C)(C)C)N3CCCCCC3)c(=O)[nH]c2c1 (stereo not given)	23.5%	-12.6%	7.94µM*	?	-24.8%	0.0%
N[C@@H](CO)C(=O)O	.	.	.	63.1µM*!	.	.
FC(F)(F)c1ccccc1-c1ccc2ncnc(NC3CCNCC3)c2c1	.	.	.	-3.3%	.	.
CCNC(=S)Nc1ccc(N2CCCCC2)cc1	?	-29.6%[57.1 µM]	31.6µM*	-18.5%	35.5µM*	.
O=C(COc1ccc(F)cc1)Nc1ccc(Cl)c(-c2nc3ccccc3[nH]2)c1	62.3%	-7.6%	7.9%[59 µM]	.	-5.5%	.
COc1ccc(NC(=O)c2ccco2)cc1NC(=O)c1ccc(OC(C)C)cc1	17.1%	-31.6%	-48.2%[59 µM]	.	?	.
COc1ccc(CNC(=O)CN2C(=O)CCn3nc(-c4ccccc4)cc32)c(OC)c1	31.8%	-8.7%	-20.2%[59 µM]	.	10.1%[57.1 µM]	.
COc1cc(OC)cc(C(=O)NCC(=O)N2CCN(c3ccc(O)cc3)CC2)c1	?	22.4µM*	22.4µM*	56.2µM*	-7.9%	.
COc1ccc(C(=O)Nc2ccc(-c3n[nH]c(=S)o3)cc2)cc1OC	-24.7%	?	1.58µM*	15.8µM*	?	.
